Inconclusive results are not listed. Active and inactive are the calls of the source. Unless noted, calls follow the shape of the dose curve; as a rule, active = well fitted curve in the direction sought with a large enough effect; inconclusive = small, poorly fitted or top-dose-only effect, or another doubt; inactive = no such curve, though single readings can be large; an effect the other way counts as inactive or inconclusive.
Assays:
[1] = biological target: Lysosomal acid glucosylceramidase (Homo sapiens) (UniProt P04062); experiment: Glucocerebrosidase-p2 (AID 348; in the data active = potency below about 10 µM; also: potency is read from the fitted curve at half-maximal effect); details: purified GBA, blue fluorogenic substrate, 40 min
Method in brief: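 Compounds titrated from 0.6 nM upwards against 0.2 nM enzyme in pH 5.9 citric acid/KH2PO4, taurocholate, tween-20; blue fluorogenic substrate 80 uM, 40 min room temperature, stopped and read Ex 365/Em 440 for AC50.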

[2] = AP1 Signaling Pathway (AID 357; active = well fitted curve in either direction with a large enough effect, not every such curve was filed as active;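 also: ME-180 reporter cells stimulated with EGF at its EC50 level; % is scaled to controls: 0 for no effect and ±100 for the full control effect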); details: ME-180 AP-1-bla reporter, EGF-induced, beta-lactamase ratio, 5 h; at 7.69 µM (top of the series) unless noted
Method in brief: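 AP-1-bla ME-180 cells, Opti-MEM + 0.5% dialyzed FBS, plated overnight 37 °C. Cpd titration + EC50 EGF, 5 h 37 °C. CCF4 2.5 h RT; ex 405, em 460/530 ratio → %activity, AC50.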

[3] = biological target: Cytochrome P450 1A2 (Homo sapiens) (UniProt P05177); experiment: p450-cyp1a2 (AID 410; calls by dose curve; also: potency is read from the fitted curve at half-maximal effect); details: recombinant CYP1A2, luciferin-ME demethylation, luminescence; series mostly up to 57 µM
Method in brief: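 20nM CYP1A2 with 100uM Luciferin-ME (at Km) in 100mM KPO4; compound preincubated 10 min, NADPH regeneration added, 60 min at room temperature. Luciferin quantified by luminescence after detection reagent; normalized to 57 uM furafylline.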

[4] = NFAT Signaling Pathway (AID 444; active = well fitted curve in either direction with a large enough effect, not every such curve was filed as active;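 also: carbachol stimulus at about its EC50 of 1 µM final; % is scaled to controls: 0 for no effect and ±100 for the full control effect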); details: Jurkat NFAT-bla M1, carbachol, beta-lactamase ratio, 5 h; at 7.69 µM (top of the series) unless noted
Method in brief: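 Jurkat cells with NFAT-driven β-lactamase reporter and co-expressed M1 receptor, stimulated with carbachol (final 1 uM, ~EC50), compound titration, 5 h at 37 °C. CCF4 loaded 1 h at RT; 460/530 nm ratio gave %activity and AC50.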

[5] = biological target: Glucocorticoid receptor (Homo sapiens) (UniProt P04150); experiment: GR-GFP Redistribution (AID 450;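 active = compounds whose dose series gives a full or clear partial fitted curve of increased nuclear translocation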; also: potency is read from the fitted curve at half-maximal effect); details: U2OS GR-GFP nuclear translocation, laser cytometry, 2 h
[6] = biological target: Glucocorticoid receptor (Homo sapiens) (UniProt P04150); experiment: GR-EFC Redistribution (AID 451; calls by dose curve; also: potency is read from the fitted curve at half-maximal effect); details: CHO-K1 GR-EFC translocation, beta-gal luminescence, 2 h
Method in brief: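 CHO-K1 cells expressing nuclear EA and GR-ED fragments of b-gal; compounds titrated up to 46 uM final, 2 h at 37 C. GR nuclear translocation read as complemented b-gal luminescence after 1 h RT detection.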

[7] = biological target: Mitogen-activated protein kinase 10 (Mus musculus) (UniProt Q61831); experiment: JNK3 AlphaScreen Assay (AID 530; active = well fitted curve in either direction with a large enough effect, not every such curve was filed as active;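 also: kinase came from lysate of stimulated human HepG2 cells; signal reports phosphorylation of biotinylated GST-cJun 1-79 at Ser73 with 10 µM ATP; % is scaled to controls: 0 for no effect and ±100 for the full control effect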); details: JNK3 lysate, c-Jun phosphorylation; series mostly up to 57.1 µM
Method in brief: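 Pre-activated (IL-1β/TNFα) JNK3 in HepG2 lysates phosphorylates biotin-GST-cJun(1-79), 10 uM ATP; anti-phospho-cJun(Ser73) AlphaScreen read at room temperature, pH 7.6 Tris buffer. Compounds pre-incubated 15 min as titrations.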

[8] = biological target: 3',5'-cyclic-AMP phosphodiesterase 4B (Homo sapiens) (UniProt Q07343); experiment: qHTS Assay for Inhibitors of PDE-IV (AID 607; active = well fitted activation curve with a large enough effect in the main read-out, with a control signal flat, not every such curve was filed as active; also: % of control where 0% means no effect); details: HEK293 ACTOne CNG channel cells, membrane potential fluorescence; series mostly up to 22.9 µM
Method in brief: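 The readout is membrane depolarisation from a cAMP-sensing CNG channel, detected with a potential dye at ex 535/em 590. Cells were HEK293-derived (endogenous PDE-IV) at 1000 cells/well, titrated up to 22.9 uM final.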

[9] = biological target: Cytochrome P450 3A4 (Homo sapiens) (UniProt P08684); experiment: qHTS Assay for Activators of Cytochrome P450 3A4 (AID 885); details: recombinant CYP3A4, Luciferin-PPXE luminescence, 60 min; series mostly up to 57.1 µM; also: nearly all actives have a fitted effect of over 65% in size
Method in brief: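 Steps: enzyme/substrate mix dispensed; compound added, 10 min RT; NADPH regeneration solution added, 60 min RT; luciferin detection buffer stops reaction; 20 min later luminescence measured.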

[10] = qHTS Assay for Lipid Storage Modulators (AID 1519; calls by dose curve); details: Drosophila S3 cells, BODIPY lipid droplet/cell ratio, laser cytometry, cells loaded with oleic acid; for activity change, negative = inhibition: at 57.5 µM (top of the series)
Method in brief: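 Cells seeded at 5,000 per well were treated with compounds over a concentration series and loaded with oleic acid (400 uM, as added). Lipid droplet fluorescence (488 nm excitation, 500-530 nm channel) was read by laser-scanning cytometry and normalized to 20 uM Triacsin C.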

[11] = biological target: Dual specificity protein kinase CLK4 (Homo sapiens) (UniProt Q9HAZ1); experiment: qHTS Assay for Inhibitors of CDC-like Kinase 4 (Kinase-Glo Assay) (AID 1770); details: recombinant Clk4, Kinase-Glo ATP depletion luminescence; series mostly up to 66.7 µM; also: % is scaled to controls: 0 for no effect and ±100 for the full control effect; nearly all actives have a fitted effect of over 65% in size
Method in brief: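 25 nM Clk4 with 100 uM RS repeat peptide and 1 uM ATP (final) in Tris pH7.5, 10 mM MgCl2, 4.5 h at room temperature. Remaining ATP measured by Kinase-Glo luciferase luminescence.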

[12] = biological target: Dual specificity protein kinase CLK4 (Homo sapiens) (UniProt Q9HAZ1); experiment: qHTS Assay for Inhibitors of CDC-like Kinase 4 (ADP-Glo Assay) (AID 1771); details: recombinant CLK4, ADP-Glo luminescence; series mostly up to 80 µM; also: % is scaled to controls: 0 for no effect and ±100 for the full control effect; nearly all actives have a fitted effect of over 70% in size
Method in brief: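 25 nM Clk4 with 100 uM RS repeat peptide and 1 uM ATP (final) in buffer with 2 mM MgCl2, 0.5 mM EGTA, 2.5 mM DTT, 0.01% Triton X-100; 1 h at room temperature; ADP-Glo luminescence for ADP formed.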

[13] = biological target: Dual specificity protein kinase CLK4 (Homo sapiens) (UniProt Q9HAZ1); experiment: qHTS Assay for Inhibitors of CDC-like Kinase 4 (ADP-FP Assay) (AID 1795); details: Transcreener ADP fluorescence polarization; series mostly up to 50 µM;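 also: recombinant human CLK4 phosphorylating RS repeat peptide at 1 µM ATP; % is scaled to controls: 0 for no effect and ±100 for the full control effect; nearly all actives have a fitted effect of over 60% in size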
Method in brief: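 Recombinant Clk4 (6.25 nM) phosphorylated 100 uM RS repeat peptide with 1 uM ATP in 25 mM Tris pH 7.5, 10 mM MgCl2, 0.5 mM EGTA, 2.5 mM DTT, 0.01% Triton X-100 for 1 h. ADP was detected by Transcreener ADP2 competitive fluorescence polarization after 30 min at room temperature.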

[14] = biological target: Ubiquitin carboxyl-terminal hydrolase 1 (Homo sapiens) (UniProt O94782); experiment: Inhibitors of USP1/UAF1: Pilot qHTS (AID 504865); details: purified USP1/UAF1, Ub-rhodamine cleavage fluorescence; series mostly up to 54.9 µM;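 also: rhodamine fluorescence freed from ubiquitin-rhodamine substrate followed over time; top concentration of the series differs between compounds; % is scaled to controls: 0 for no effect and ±100 for the full control effect; nearly all actives have a fitted effect of over 35% in size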
Method in brief: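 USP1/UAF1 complex at 1 nM preincubated 15 min at room temperature with compound, then Ub-Rho substrate added at 150 nM final. Fluorescence (480/540 nm) read kinetically in 50 mM HEPES pH 7.8, 0.5 mM EDTA, 1 mM TCEP, 0.1 mg/ml BSA, 0.01% Tween-20.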

[15] = Primary qHTS for small molecule stabilizers of the endoplasmic reticulum resident proteome: Secreted ER Calcium Modulated Protein (SERCaMP) assay (AID 1508630); details: SH-SY5Y GLuc-SERCaMP (Gaussia luciferase released on ER calcium loss) secretion, thapsigargin, luminescence; series mostly up to 38.4 µM; also: % is scaled to controls: 0 for no effect and ±100 for the full control effect
Method in brief: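 GLuc-SERCaMP-expressing SH-SY5Y cells, pretreated 16 h with compound, are challenged with thapsigargin to empty ER calcium stores; after 4 h, coelenterazine is added directly to the medium and luminescence is imaged.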

[16] = Stat Signaling Pathway (AID 446; active = well fitted curve in either direction with a large enough effect, not every such curve was filed as active); details: ME-180 SIE beta-lactamase reporter, IL-6 stimulated, 5 h; at 7.69 µM (top of the series) unless noted
Method in brief: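 Screening format detects activators and inhibitors alike: ME-180 SIE-bla cells stimulated at 40 pM IL-6 for 5 hrs with compound, then dual-emission beta-lactamase read at 405 nm excitation.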

[17] = biological target: Cytochrome P450 3A4 (Homo sapiens) (UniProt P08684); experiment: qHTS Assay for Inhibitors and Substrates of Cytochrome P450 3A4 (AID 884); details: recombinant CYP3A4, Luciferin-PPXE luminescence; series mostly up to 57.1 µM; also: potency is read from the fitted curve at half-maximal effect; nearly all actives have a fitted effect of over 50% in size
Method in brief: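 20 nM human CYP3A4 with 25 uM Luciferin-PPXE (at KM) in 200 mM KPO4, preincubated 10 min with compound; NADPH regeneration started a 60 min RT reaction. Luciferin detected by luminescence, normalized to 57 uM ketoconazole as full inhibition.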

[18] = measured here: cell count channel max response
[19] = measured here: lipid channel max response

Chain of Glucocorticoid receptor (Homo sapiens) (P04150 whole entry, looked up, the tested form may be a part): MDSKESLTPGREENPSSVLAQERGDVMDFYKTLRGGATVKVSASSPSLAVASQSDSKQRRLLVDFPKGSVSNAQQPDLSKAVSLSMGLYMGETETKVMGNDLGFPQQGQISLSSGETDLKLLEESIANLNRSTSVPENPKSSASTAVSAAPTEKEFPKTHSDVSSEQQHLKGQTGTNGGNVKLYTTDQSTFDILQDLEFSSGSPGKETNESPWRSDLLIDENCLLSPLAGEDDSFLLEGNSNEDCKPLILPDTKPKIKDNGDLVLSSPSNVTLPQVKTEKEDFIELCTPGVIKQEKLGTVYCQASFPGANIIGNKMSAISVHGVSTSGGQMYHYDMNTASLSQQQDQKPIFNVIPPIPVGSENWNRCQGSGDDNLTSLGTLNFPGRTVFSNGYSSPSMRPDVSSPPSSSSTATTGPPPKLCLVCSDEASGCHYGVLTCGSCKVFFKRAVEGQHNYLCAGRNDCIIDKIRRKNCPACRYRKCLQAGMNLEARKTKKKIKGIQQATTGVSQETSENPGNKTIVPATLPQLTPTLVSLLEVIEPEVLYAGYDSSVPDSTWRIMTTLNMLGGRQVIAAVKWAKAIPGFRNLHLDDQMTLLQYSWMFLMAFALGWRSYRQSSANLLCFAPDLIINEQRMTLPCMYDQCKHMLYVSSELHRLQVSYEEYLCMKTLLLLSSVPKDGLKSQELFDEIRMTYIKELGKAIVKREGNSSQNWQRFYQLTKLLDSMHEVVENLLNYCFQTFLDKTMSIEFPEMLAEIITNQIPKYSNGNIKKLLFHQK
Chain of Lysosomal acid glucosylceramidase (Homo sapiens) (P04062 whole entry, looked up): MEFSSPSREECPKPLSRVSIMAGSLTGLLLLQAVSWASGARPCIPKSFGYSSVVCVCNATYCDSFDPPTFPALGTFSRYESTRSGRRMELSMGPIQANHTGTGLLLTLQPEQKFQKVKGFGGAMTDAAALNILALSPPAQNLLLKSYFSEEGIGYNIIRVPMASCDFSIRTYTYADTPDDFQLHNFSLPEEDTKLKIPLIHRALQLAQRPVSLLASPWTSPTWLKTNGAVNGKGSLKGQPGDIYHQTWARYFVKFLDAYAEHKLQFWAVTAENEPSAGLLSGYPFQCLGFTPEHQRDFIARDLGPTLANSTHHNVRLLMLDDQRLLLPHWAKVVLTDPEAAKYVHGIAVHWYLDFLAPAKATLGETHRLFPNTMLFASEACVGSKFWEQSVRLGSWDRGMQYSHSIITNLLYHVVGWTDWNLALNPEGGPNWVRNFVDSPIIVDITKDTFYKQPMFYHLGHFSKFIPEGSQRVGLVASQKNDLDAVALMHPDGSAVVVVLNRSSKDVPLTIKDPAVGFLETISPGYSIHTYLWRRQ
Chain of Cytochrome P450 1A2 (Homo sapiens) (P05177 whole entry, looked up): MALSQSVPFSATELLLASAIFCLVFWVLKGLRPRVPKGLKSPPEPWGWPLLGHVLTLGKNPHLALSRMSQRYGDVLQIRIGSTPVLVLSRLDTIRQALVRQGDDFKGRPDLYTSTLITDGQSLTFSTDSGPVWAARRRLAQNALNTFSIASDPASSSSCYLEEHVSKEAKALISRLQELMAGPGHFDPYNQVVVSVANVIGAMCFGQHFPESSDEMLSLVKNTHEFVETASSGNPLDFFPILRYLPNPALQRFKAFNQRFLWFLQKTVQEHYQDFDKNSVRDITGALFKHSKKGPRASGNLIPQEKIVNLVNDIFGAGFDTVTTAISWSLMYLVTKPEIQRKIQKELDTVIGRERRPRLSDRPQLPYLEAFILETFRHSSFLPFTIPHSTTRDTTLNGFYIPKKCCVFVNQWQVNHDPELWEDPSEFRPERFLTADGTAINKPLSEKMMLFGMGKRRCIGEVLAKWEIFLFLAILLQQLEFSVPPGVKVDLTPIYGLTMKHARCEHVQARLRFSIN
Chain of Cytochrome P450 3A4 (Homo sapiens) (P08684 whole entry, looked up): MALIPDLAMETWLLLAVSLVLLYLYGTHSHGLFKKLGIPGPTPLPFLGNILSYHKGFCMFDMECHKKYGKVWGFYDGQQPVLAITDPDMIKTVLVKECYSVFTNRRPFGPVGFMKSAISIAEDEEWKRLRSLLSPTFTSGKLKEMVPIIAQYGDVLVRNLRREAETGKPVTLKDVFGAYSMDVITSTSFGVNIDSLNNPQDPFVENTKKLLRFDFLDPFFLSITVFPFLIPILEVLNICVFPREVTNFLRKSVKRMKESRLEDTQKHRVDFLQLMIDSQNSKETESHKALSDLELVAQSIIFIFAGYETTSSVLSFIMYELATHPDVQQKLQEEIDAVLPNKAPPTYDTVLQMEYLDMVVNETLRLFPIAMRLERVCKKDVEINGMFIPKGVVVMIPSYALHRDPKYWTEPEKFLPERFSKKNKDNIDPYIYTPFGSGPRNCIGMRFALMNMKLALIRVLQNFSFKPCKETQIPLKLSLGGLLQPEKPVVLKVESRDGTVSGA
Chain of Ubiquitin carboxyl-terminal hydrolase 1 (Homo sapiens) (O94782 whole entry, looked up): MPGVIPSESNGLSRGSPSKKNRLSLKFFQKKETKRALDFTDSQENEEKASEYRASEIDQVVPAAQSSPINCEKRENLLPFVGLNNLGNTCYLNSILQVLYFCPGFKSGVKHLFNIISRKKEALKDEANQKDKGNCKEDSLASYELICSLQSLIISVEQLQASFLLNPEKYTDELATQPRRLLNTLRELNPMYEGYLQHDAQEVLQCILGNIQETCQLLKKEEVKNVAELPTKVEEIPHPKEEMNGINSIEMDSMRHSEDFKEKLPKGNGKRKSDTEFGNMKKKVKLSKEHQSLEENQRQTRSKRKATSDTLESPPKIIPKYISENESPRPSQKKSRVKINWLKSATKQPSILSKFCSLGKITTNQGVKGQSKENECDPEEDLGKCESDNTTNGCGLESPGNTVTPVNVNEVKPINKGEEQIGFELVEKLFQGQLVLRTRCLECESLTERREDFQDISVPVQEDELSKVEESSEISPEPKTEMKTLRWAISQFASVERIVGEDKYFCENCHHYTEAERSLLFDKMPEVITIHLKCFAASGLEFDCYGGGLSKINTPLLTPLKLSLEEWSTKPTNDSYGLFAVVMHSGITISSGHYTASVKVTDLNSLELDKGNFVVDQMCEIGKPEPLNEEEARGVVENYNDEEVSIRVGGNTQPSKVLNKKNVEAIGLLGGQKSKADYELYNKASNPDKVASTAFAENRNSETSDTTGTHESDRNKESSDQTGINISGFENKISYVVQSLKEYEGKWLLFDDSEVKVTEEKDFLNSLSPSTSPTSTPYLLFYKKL
Chain of 3',5'-cyclic-AMP phosphodiesterase 4B (Homo sapiens) (Q07343 whole entry, looked up): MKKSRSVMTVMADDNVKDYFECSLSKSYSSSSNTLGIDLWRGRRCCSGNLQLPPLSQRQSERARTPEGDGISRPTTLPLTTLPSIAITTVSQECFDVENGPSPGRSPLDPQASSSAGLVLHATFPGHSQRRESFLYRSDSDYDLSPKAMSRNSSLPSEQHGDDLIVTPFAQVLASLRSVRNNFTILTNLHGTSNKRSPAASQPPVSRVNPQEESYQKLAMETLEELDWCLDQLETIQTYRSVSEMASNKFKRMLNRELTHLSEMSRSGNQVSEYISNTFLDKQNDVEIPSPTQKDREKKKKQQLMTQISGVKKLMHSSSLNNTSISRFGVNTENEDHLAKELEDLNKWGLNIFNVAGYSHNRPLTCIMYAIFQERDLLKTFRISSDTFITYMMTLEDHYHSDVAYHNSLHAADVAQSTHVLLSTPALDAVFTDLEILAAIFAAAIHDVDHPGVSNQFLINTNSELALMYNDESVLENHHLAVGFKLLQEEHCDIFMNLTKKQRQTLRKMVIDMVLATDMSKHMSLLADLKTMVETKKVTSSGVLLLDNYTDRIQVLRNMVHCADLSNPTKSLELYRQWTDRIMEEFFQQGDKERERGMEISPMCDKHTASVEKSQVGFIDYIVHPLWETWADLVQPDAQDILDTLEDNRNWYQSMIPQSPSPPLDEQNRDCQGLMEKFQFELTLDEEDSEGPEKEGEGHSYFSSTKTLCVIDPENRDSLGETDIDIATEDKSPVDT
Chain of Dual specificity protein kinase CLK4 (Homo sapiens) (Q9HAZ1 whole entry, looked up): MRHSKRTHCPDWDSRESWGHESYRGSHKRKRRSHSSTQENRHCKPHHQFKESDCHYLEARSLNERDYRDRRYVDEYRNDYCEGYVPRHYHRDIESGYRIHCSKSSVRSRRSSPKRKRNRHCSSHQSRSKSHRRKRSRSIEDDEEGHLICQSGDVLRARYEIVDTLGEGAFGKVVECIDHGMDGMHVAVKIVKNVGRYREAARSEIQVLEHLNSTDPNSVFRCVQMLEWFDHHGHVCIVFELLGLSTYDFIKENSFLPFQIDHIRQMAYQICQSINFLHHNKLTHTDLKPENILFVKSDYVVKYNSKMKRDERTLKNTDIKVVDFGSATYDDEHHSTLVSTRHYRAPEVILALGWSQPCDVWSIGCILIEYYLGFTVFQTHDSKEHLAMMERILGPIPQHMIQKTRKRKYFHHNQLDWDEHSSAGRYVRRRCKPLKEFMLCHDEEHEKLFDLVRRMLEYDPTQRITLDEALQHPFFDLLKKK

Row | SMILES | Potency [1] | activity change, negative = inhibition [2] | Potency [3] | activity change, negative = inhibition [4] | Potency [5] | Potency [6] | outcome [7] | Potency [8] | Potency [9] | activity change, negative = inhibition [10] | max response [10, 18] | max response [10, 19] | Potency [11] | Potency [12] | Potency [13] | Potency [14] | Potency [15] | activity, negative = inhibition [16] | Potency [17]
1 | O=c1c(-c2cccs2)nc2cnc(N3CCOCC3)nc2n1Cc1ccc(F)cc1 | > 11.4 µM (inactive) | 27.4% (inactive) | 20 µM (active) | 27.2% (inactive) | > 9.22 µM (inactive) | > 46 µM (inactive) | inactive | inactive | inactive | -2.08% (inactive) | 18.9% | 13.5% | inactive | inactive | inactive | inactive | inactive |  | 
2 | COc1ncc2nc(-c3ccc(F)cc3)c(=O)n(-c3ccccc3)c2n1 | > 11.4 µM (inactive) | -5.39% (inactive) |  | -7.66% (inactive) | > 9.22 µM (inactive) | > 46 µM (inactive) | inactive | inactive |  | 2.16% (inactive) | -0.95% | -1.99% | inactive | inactive | inactive | inactive | inactive | -2.33% (inactive) | 
3 | O=c1c(-c2cc(F)cc(F)c2)nc2cncnc2n1Cc1ccccc1 | > 11.4 µM (inactive) | 16.7% (inactive) |  | -18% (inactive) | > 9.22 µM (inactive) | > 46 µM (inactive) |  |  |  | 2.57% (inactive) | -10.3% | -10.6% | inactive | inactive | inactive | inactive | inactive | -8.19% (inactive) | 
4 | Cc1cnc(CNc2ncncc2-c2cccnc2)cn1 | > 11.4 µM (inactive) | 12.8% (inactive) |  | -0.272% (inactive) | > 46 µM (inactive) | > 46 µM (inactive) | inactive | inactive |  | 5.94% (inactive) | 29.4% | 33.4% | inactive | inactive | inactive | inactive | inactive | 0.806% (inactive) | 
5 | Fc1ccc(Nc2ncncc2-c2ccccc2C(F)(F)F)cc1 | > 11.4 µM (inactive) | -13.5% (inactive) | 20 µM (active) |  | > 46 µM (inactive) | > 46 µM (inactive) | inactive |  | inactive | 3.62% (inactive) | 13% | 14.7% | inactive | inactive | inactive |  | inactive | 23.6% (inactive) | 398 nM (active)
6 | CN(C)C(=O)c1ccc(-c2cncnc2NC2CCNCC2)cc1 | > 11.4 µM (inactive) | 7.68% (inactive) |  | 9.18% (inactive) | > 46 µM (inactive) | > 46 µM (inactive) | inactive | inactive |  | 3.5% (inactive) | 11.8% | 12.7% | inactive | inactive | inactive | inactive | inactive | 15.4% (inactive) | 
7 | Cn1cc(-c2nc3cnc(Oc4ccccc4)nc3n(C3CC3)c2=O)c2ccccc21 | > 11.4 µM (inactive) | 13.1% (inactive) | 5.01 µM (active) | 9.34% (inactive) | > 9.22 µM (inactive) | > 46 µM (inactive) | inactive | inactive | inactive | 1.27% (inactive) | 1.6% | 0.0554% | inactive | inactive | inactive | inactive | inactive |  | 
8 | CN1CCN(c2cc(-c3ccoc3)ncn2)CC1 | > 11.4 µM (inactive) | -1.21% (inactive) |  | -3.33% (inactive) | > 46 µM (inactive) | > 46 µM (inactive) | inactive | inactive |  | 6.62% (inactive) | 23% | 27.8% | inactive | inactive | inactive | inactive | inactive | 8.56% (inactive) | 
9 | CN(C)c1ncc2nc(-c3ccccc3)c(=O)n(-c3ccccc3)c2n1 | > 11.4 µM (inactive) | 15.6% (inactive) | 0.398 µM (active) |  | > 9.22 µM (inactive) | > 46 µM (inactive) | inactive |  |  | -3.18% (inactive) | 22.5% | 15.8% | inactive | inactive | inactive | inactive | inactive |  | 
10 | CN1CCN(c2ncncc2-c2ccc(C(=O)N(C)C)cc2)CC1 | > 11.4 µM (inactive) | 14.8% (inactive) | 15.8 µM (active) | 4.17% (inactive) | > 46 µM (inactive) | > 46 µM (inactive) | inactive | inactive | inactive | 1.02% (inactive) | 12.3% | 11.3% | inactive | inactive | inactive |  | inactive |  | 
11 | CNc1ncncc1-c1c(C)noc1C | > 11.4 µM (inactive) | -14.2% (inactive) |  | -0.793% (inactive) | > 46 µM (inactive) | > 46 µM (inactive) | inactive | inactive |  | 7.32% (inactive) | 37% | 45.6% | inactive | inactive | inactive | inactive | inactive | 11.7% (inactive) | 
12 | Cc1nc2cnc(N(C)C)nc2n(C[C@H]2CCCO2)c1=O | > 11.4 µM (inactive) | -5.35% (inactive) |  | -4.67% (inactive) | > 9.22 µM (inactive) | > 46 µM (inactive) | inactive |  |  | 2.86% (inactive) | 10.5% | 13.4% | inactive | inactive | inactive | inactive | inactive | -0.622% (inactive) | 

— PubChem BioAssay (NCATS)
